{"source": "PubChem BioAssay (NCATS)", "key": {"[1]": {"test": "qHTS of pediatric cancer cell lines to identify multiple opportunities for drug repurposing: Confirmatory screen for OHS-50 cells (AID 1347128);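 note: compound exposure lasted 48 h at 37 degrees C; nearly all actives have a fitted effect of over 55% in size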", "summary_of_the_method": "(§1)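 Cells (500-1,000/well) rested 5 h, then received compounds for 48 h; metabolically active cells were measured by CellTiter-Glo luminescence. Final concentrations spanned up to 46 µM (MIPE, 11-point) or 0.59 nM-46 µM (NPC, 8-point) in primary screens, 11-point in follow-ups.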"}, "[2]": {"test": "qHTS of pediatric cancer cell lines to identify multiple opportunities for drug repurposing: Confirmatory screen for SK-N-SH cells (AID 1347129)", "summary_of_the_method": "as §1"}, "Furin (Homo sapiens)": {"target": "Furin (Homo sapiens) (UniProt P09958)", "sequence (P09958 whole entry, looked up)": "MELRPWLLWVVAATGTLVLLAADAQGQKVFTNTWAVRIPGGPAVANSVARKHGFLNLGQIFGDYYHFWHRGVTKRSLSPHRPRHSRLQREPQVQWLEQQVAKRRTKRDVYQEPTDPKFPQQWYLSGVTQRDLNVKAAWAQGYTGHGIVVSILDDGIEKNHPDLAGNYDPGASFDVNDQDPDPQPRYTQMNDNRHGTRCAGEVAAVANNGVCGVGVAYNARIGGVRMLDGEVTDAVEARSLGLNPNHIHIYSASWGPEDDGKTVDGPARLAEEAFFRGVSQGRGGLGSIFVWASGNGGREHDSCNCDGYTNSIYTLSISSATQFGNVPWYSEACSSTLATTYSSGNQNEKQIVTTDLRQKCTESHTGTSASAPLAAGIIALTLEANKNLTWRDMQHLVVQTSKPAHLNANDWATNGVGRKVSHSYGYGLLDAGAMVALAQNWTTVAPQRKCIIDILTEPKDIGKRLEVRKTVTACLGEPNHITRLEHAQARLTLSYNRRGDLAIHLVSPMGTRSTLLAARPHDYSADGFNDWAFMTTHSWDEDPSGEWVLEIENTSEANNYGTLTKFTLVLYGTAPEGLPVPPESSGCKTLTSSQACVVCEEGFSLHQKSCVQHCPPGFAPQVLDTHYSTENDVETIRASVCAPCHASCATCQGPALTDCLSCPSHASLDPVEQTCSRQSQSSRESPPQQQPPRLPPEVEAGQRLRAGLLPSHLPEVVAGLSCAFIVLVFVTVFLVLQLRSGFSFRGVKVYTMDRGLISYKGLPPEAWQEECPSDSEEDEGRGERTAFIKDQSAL", "test": "Furin counterscreen qHTS for Zika virus inhibitors (AID 1347149)", "summary_of_the_method": "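Counterscreen measures cleavage of 2 microM BOC-RVRR-AMC, below its ~15 microM Km, by 5 nM full-length human furin at pH 7.0 after a 15-min compound preincubation. Inhibition derives from the 15-min fluorescence increase at 37C.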"}, "[3]": {"test_system": "Zika virus NS2B-NS3 protease (linked construct)", "test": "Confirmatory screen NINDS AMC qHTS for Zika virus inhibitors (AID 1347152)", "summary_of_the_method": "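IC50s from 4-parameter Hill fits of percent inhibition, based on AMC fluorescence gain (340/450 nm) over 15 min with 10 microM Bz-Nle-KRR-AMC. Enzyme: 1 nM linked NS2B-NS3 in Tris-HCl pH 8.0; 15-min compound preincubation.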"}, "[4]": {"test_system": "Zika virus NS2B-NS3 protease (unlinked complex)", "test": "Confirmatory screen GU AMC qHTS for Zika virus inhibitors (AID 1347153)", "summary_of_the_method": "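Unlinked NS2B-NS3 complex (25 nM) in 10 mM Tris-HCl pH 8.0, 0.01% Tween 20 preincubated 15 min with compound, then 10 microM Bz-Nle-KRR-AMC (Km 18.3 µM). Fluorescence change over 15 min, normalized, Hill-fitted.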"}, "[5]": {"test_system": "Zika virus NS2B-NS3 protease", "test": "Primary screen GU AMC qHTS for Zika virus inhibitors (AID 1347154)", "summary_of_the_method": "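Fluorogenic AMC-substrate cleavage by noncovalent NS2B-NS3 protease complex (25 nM, pH 8.0 Tris buffer with Tween 20) followed for 15 minutes at room temperature (~20% conversion). Percent inhibition from ex340/em450 signal change, fitted by 4-parameter Hill equation.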"}, "[6]": {"test": "Confirmatory screen GU Rhodamine qHTS for Zika virus inhibitors qHTS (AID 1347157)", "summary_of_the_method": "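Percent inhibition came from the 15-min rise in Rhodamine110 fluorescence (1.5 microM substrate, ~15% conversion), normalized to no-inhibitor and no-enzyme wells and Hill-fitted. Unlinked protease, 25 nM, pH 8.0 Tris buffer; compounds up to 114 microM, 15-min preincubation.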"}, "[7]": {"test": "ZIKV-mCherry secondary qHTS for Zika virus inhibitors (AID 1347158)", "summary_of_the_method": "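Compounds were tested in Vero monkey kidney cells infected with recombinant mCherry-expressing Zika virus at MOI 1 for 48-72 h at 37 °C. Fixed cells were nuclear-stained and imaged, and infection rate was taken as the fraction of mCherry-positive cells.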"}}, "note": "Results filed as inconclusive are left out. Calls of active or inactive are those of the source. Calls come from the whole dose curve; as a rule, active = well fitted curve in the direction sought with a large enough effect; inconclusive = small, poorly fitted or top-dose-only effect, or another doubt; inactive = no such curve, though single readings can be large; an effect the other way counts as inactive or inconclusive. Potency is the fitted concentration of half-maximal effect.", "data": [{"smiles": "O=C(Nc1cc(C(F)(F)F)cc(C(F)(F)F)c1)c1cc(Cl)ccc1O", "values": [{"measurement": "Potency", "setting": "[1]", "value": "0.928 µM (active)"}, {"measurement": "Potency", "setting": "[2]", "value": "3.72 µM (active)"}, {"measurement": "Potency", "setting": "Furin (Homo sapiens)", "value": "55.5 µM (active)"}, {"measurement": "Potency", "setting": "[3]", "value": "49.4 µM (active)"}, {"measurement": "Potency", "setting": "[4]", "value": "49.4 µM (active)"}, {"measurement": "Potency", "setting": "[5]", "value": "inactive"}, {"measurement": "Potency", "setting": "[6]", "value": "4.94 µM (active)"}]}, {"smiles": "Cc1cc(N2CCOCC2)cc2[nH]c(-c3c(NC[C@@H](O)c4cccc(Cl)c4)cc[nH]c3=O)nc12", "values": [{"measurement": "Potency", "setting": "[1]", "value": "3.29 µM (active)"}, {"measurement": "Potency", "setting": "[2]", "value": "3.72 µM (active)"}, {"measurement": "Potency", "setting": "[4]", "value": "inactive"}, {"measurement": "Potency", "setting": "[5]", "value": "17.1 µM (active)"}]}, {"smiles": "CC(C)(C)c1cc(NC(=O)Nc2ccc(-c3cn4c(n3)sc3cc(OCCN5CCOCC5)ccc34)cc2)no1", "values": [{"measurement": "Potency", "setting": "[1]", "value": "16.5 µM (active)"}, {"measurement": "Potency", "setting": "[2]", "value": "20.9 µM (active)"}]}, {"smiles": "C[C@@]12O[C@@H](C[C@]1(O)CO)n1c3ccccc3c3c4c(c5c6ccccc6n2c5c31)CNC4=O", "values": [{"measurement": "Potency", "setting": "[1]", "value": "4.65 µM (active)"}, {"measurement": "Potency", "setting": "[2]", "value": "5.26 µM (active)"}, {"measurement": "Potency", "setting": "Furin (Homo sapiens)", "value": "7.62 µM (active)"}, {"measurement": "Potency", "setting": "[3]", "value": "24.1 µM (active)"}, {"measurement": "Potency", "setting": "[4]", "value": "24.1 µM (active)"}, {"measurement": "Potency", "setting": "[5]", "value": "21.5 µM (active)"}, {"measurement": "Potency", "setting": "[7]", "value": "8.91 µM (active)"}]}, {"smiles": "CCC1=C[C@@H]2CN(C1)Cc1c([nH]c3ccccc13)[C@@](C(=O)OC)(c1cc3c(cc1OC)N(C)[C@@H]1[C@@](O)(C(=O)OC)[C@H](OC(C)=O)[C@]4(CC)C=CCN5CC[C@]31[C@@H]54)C2", "values": [{"measurement": "Potency", "setting": "[1]", "value": "11.7 µM (active)"}, {"measurement": "Potency", "setting": "[2]", "value": "5.9 µM (active)"}]}, {"smiles": "CC(NCc1ccc2c(c1)nc(NC(=O)c1ccc(-c3cn[nH]c3)s1)n2CC(C)(C)O)C(C)(C)C", "note": "(configuration not stated)", "values": [{"measurement": "Potency", "setting": "[1]", "value": "0.827 µM (active)"}, {"measurement": "Potency", "setting": "[2]", "value": "0.833 µM (active)"}]}, {"smiles": "CCS(=O)(=O)c1cccc(-c2cc(C(=O)NC3CCN(C)CC3)c(C)c3[nH]c4ncc(C)cc4c23)c1", "values": [{"measurement": "Potency", "setting": "[1]", "value": "1.85 µM (active)"}, {"measurement": "Potency", "setting": "[2]", "value": "2.09 µM (active)"}, {"measurement": "Potency", "setting": "Furin (Homo sapiens)", "value": "24.1 µM (active)"}, {"measurement": "Potency", "setting": "[3]", "value": "24.1 µM (active)"}, {"measurement": "Potency", "setting": "[4]", "value": "24.1 µM (active)"}, {"measurement": "Potency", "setting": "[5]", "value": "24.1 µM (active)"}]}, {"smiles": "COCCn1c2c([n+](Cc3cnccn3)c1C)C(=O)c1ccccc1C2=O", "values": [{"measurement": "Potency", "setting": "[1]", "value": "0.0052 µM (active)"}, {"measurement": "Potency", "setting": "[2]", "value": "0.235 µM (active)"}]}, {"smiles": "COc1ccc(-n2nc(C(N)=O)c3c2C(=O)N(c2ccc(N4CCCCC4=O)cc2)CC3)cc1", "values": [{"measurement": "Potency", "setting": "[1]", "value": "inactive"}, {"measurement": "Potency", "setting": "[2]", "value": "inactive"}]}, {"smiles": "COc1cc2nccc(Oc3ccc(NC(=O)C4(C(=O)Nc5ccc(F)cc5)CC4)cc3)c2cc1OC", "values": [{"measurement": "Potency", "setting": "[1]", "value": "20.8 µM (active)"}]}, {"smiles": "COc1cc(Nc2ncc(F)c(Nc3ccc4c(n3)N(COP(=O)(O)O)C(=O)C(C)(C)O4)n2)cc(OC)c1OC", "values": [{"measurement": "Potency", "setting": "[1]", "value": "5.22 µM (active)"}, {"measurement": "Potency", "setting": "[2]", "value": "2.35 µM (active)"}]}, {"smiles": "C#Cc1cccc(Nc2ncnc3cc(OC)c(OCCCCCCC(=O)NO)cc23)c1", "values": [{"measurement": "Potency", "setting": "[1]", "value": "2.4 µM (active)"}, {"measurement": "Potency", "setting": "[2]", "value": "2.41 µM (active)"}]}, {"smiles": "CC(C)(O)c1cc2nc(-c3cnc(N)nc3)nc(N3CCOCC3)c2s1", "values": [{"measurement": "Potency", "setting": "[1]", "value": "2.93 µM (active)"}, {"measurement": "Potency", "setting": "[2]", "value": "0.935 µM (active)"}]}, {"smiles": "NC(=O)Nc1cc(-c2cccc(F)c2)sc1C(=O)N[C@H]1CCCNC1", "values": [{"measurement": "Potency", "setting": "[1]", "value": "0.737 µM (active)"}, {"measurement": "Potency", "setting": "[2]", "value": "3.72 µM (active)"}]}, {"smiles": "CNC(=O)c1ccc(N2C(=S)N(c3cnc(C#N)c(C(F)(F)F)c3)C(=O)C23CCC3)cc1F", "values": [{"measurement": "Potency", "setting": "[1]", "value": "inactive"}, {"measurement": "Potency", "setting": "[2]", "value": "inactive"}]}, {"smiles": "CC(C)c1cc(-c2n[nH]c(=O)n2-c2ccc3c(ccn3C)c2)c(O)cc1O", "values": [{"measurement": "Potency", "setting": "[1]", "value": "inactive"}, {"measurement": "Potency", "setting": "[2]", "value": "inactive"}]}, {"smiles": "CC1(C)CCC(c2ccc(Cl)cc2)=C(CN2CCN(c3ccc(C(=O)NS(=O)(=O)c4ccc(N[C@H](CCN5CCOCC5)CSc5ccccc5)c(S(=O)(=O)C(F)(F)F)c4)cc3)CC2)C1", "values": [{"measurement": "Potency", "setting": "[1]", "value": "inactive"}]}, {"smiles": "CC[C@@]1(O)C(=O)OCc2c1cc1n(c2=O)Cc2cc3cc(O)ccc3nc2-1", "values": [{"measurement": "Potency", "setting": "[1]", "value": "0.0928 µM (active)"}, {"measurement": "Potency", "setting": "[2]", "value": "1.87 µM (active)"}]}, {"smiles": "CCn1nnc2c(N3CCOCC3)nc(-c3ccc(NC(=O)Nc4ccc(C(=O)N5CCN(C)CC5)cc4)cc3)nc21", "values": [{"measurement": "Potency", "setting": "[1]", "value": "1.17 µM (active)"}, {"measurement": "Potency", "setting": "[2]", "value": "5.9 µM (active)"}]}, {"smiles": "COC(=O)[C@]12CCC(C)(C)C[C@@H]1[C@@H]1C(=O)C=C3[C@@]4(C)C=C(C#N)C(=O)C(C)(C)[C@@H]4CC[C@@]3(C)[C@]1(C)CC2", "values": [{"measurement": "Potency", "setting": "[1]", "value": "5.22 µM (active)"}, {"measurement": "Potency", "setting": "[2]", "value": "2.09 µM (active)"}]}, {"smiles": "CCN1CCN(Cc2ccc(-c3cc4c(N[C@H](C)c5ccccc5)ncnc4[nH]3)cc2)CC1", "values": [{"measurement": "Potency", "setting": "[1]", "value": "4.79 µM (active)"}, {"measurement": "Potency", "setting": "[2]", "value": "10.8 µM (active)"}, {"measurement": "Potency", "setting": "Furin (Homo sapiens)", "value": "27.8 µM (active)"}, {"measurement": "Potency", "setting": "[3]", "value": "44.1 µM (active)"}, {"measurement": "Potency", "setting": "[4]", "value": "49.4 µM (active)"}, {"measurement": "Potency", "setting": "[5]", "value": "17.1 µM (active)"}]}, {"smiles": "CC(C)[C@H](C(=O)Nc1ccc(C(=O)NO)cc1)c1ccccc1", "values": [{"measurement": "Potency", "setting": "[1]", "value": "2.33 µM (active)"}, {"measurement": "Potency", "setting": "[2]", "value": "inactive"}]}, {"smiles": "Cc1[nH]nc2ccc(-c3cncc(OC[C@@H](N)Cc4ccccc4)c3)cc12", "values": [{"measurement": "Potency", "setting": "[1]", "value": "4.65 µM (active)"}, {"measurement": "Potency", "setting": "[2]", "value": "2.15 µM (active)"}]}, {"smiles": "Cc1cc(Nc2cc(NC(=O)c3c(Cl)cccc3Cl)ccn2)nc(N)n1", "values": [{"measurement": "Potency", "setting": "[1]", "value": "0.369 µM (active)"}, {"measurement": "Potency", "setting": "[2]", "value": "13.6 µM (active)"}]}, {"smiles": "CS(=O)(=O)N1CCN(Cc2cc3nc(-c4cccc5[nH]ncc45)nc(N4CCOCC4)c3s2)CC1", "values": [{"measurement": "Potency", "setting": "[1]", "value": "5.37 µM (active)"}, {"measurement": "Potency", "setting": "[2]", "value": "4.29 µM (active)"}]}, {"smiles": "O=C(O)c1ccc2cc(-c3ccc(O)c(C45CC6CC(CC(C6)C4)C5)c3)ccc2c1", "values": [{"measurement": "Potency", "setting": "[1]", "value": "2.93 µM (active)"}, {"measurement": "Potency", "setting": "[2]", "value": "inactive"}]}, {"smiles": "C=CCn1c(=O)c2cnc(Nc3ccc(N4CCN(C)CC4)cc3)nc2n1-c1cccc(C(C)(C)O)n1", "values": [{"measurement": "Potency", "setting": "[1]", "value": "1.04 µM (active)"}, {"measurement": "Potency", "setting": "[2]", "value": "3.32 µM (active)"}]}]}
